Pf growth 96h = P. falciparum growth inhibition at 96 hour, primary screen for plastid delayed-death inhibitors; Potency, µM (series often up to 28.7 µM), most hits filed as inhibitors; P. falciparum luciferase reporter growth, 96 h; AID 504834; 320,000 tested, 6.9% active; active = well fitted inhibition curve with a large enough effect; inconclusive = small, poorly fitted or top-dose-only effect, or another doubt; inactive = no such curve, though single readings can be large or run the other way
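Readout is luminescence from an integrated firefly luciferase in P. falciparum. Red cells, 2% hematocrit and 0.05% parasitemia final, were cultured with compound through two parasite generations (96 hours) at 37 C, 5% CO2.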
Shiga inhibitor = blocks Shiga toxin action in Vero cells | Vero cells, Shiga toxin protein synthesis inhibition reporter | inhibition, % at 38.7 µM | 290,000 tested, 9.2% active; in the data active = inhibition mostly above about 28%, no sharp cut-off; inactive = mostly below about 43%
NS1 function inh = blocks influenza NS1 protein function. 270,000 tested, 0.4% active. Potency, µM (highest dose often 46.1 µM); also: actives are rising curves; nearly all actives have a fitted effect of over 50% in size
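In this qHTS, NS1 from influenza A is expressed in budding yeast, where it slows growth. Cells are switched from glucose to 2% galactose medium (pH 6.0, -URA), treated with compound, and growth recovery is read at OD600.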
CHX counter = counter-screen for Shiga toxin inhibitors: cycloheximide protein synthesis inhibition | cell reporter, cycloheximide protein synthesis inhibition counterscreen | max response, % | 300,000 tested, 12% active | AID 2314; in the data active = max response mostly above about 13%, no sharp cut-off; inactive = mostly below about 14%; also: read at 38.3 µM for the half of the compounds with a filed dose
SARS PLP yeast = SARS-CoV PLP inhibition in yeast. 330,000 tested, 0.19% active. S. cerevisiae expressing SARS-CoV PLpro, growth rescue. Potency, µM (top dose mostly 32.9 µM), most hits filed as activators; also: nearly all actives have a fitted effect of over 55% in size
Pf growth 48h = inhibits P. falciparum growth in the first generation, 48 h | Potency, µM (top dose mostly 28.7 µM), usual class: inhibitors | P. falciparum luciferase growth in erythrocytes, 48 h | 310,000 tested, 5.9% active; active = well fitted inhibition curve with a large enough effect; inconclusive = small, poorly fitted or top-dose-only effect, or another doubt; inactive = no such curve, though single readings can be large or run the other way
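Luciferase-expressing P. falciparum in infected erythrocytes (2% hematocrit, 0.1% parasitemia final) in RPMI 1640/0.5% Albumax were exposed to compound for 48 hours at 37 C, 5% CO2; growth read as luminescence.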
A number is an active result; n = inactive; u = inconclusive; x = no result shown. Rows were chosen to be rich in hits. Some 21% of all compounds tested hit in one or more screens of this group. Unless noted, calls follow the shape of the full dose curve.

SMILES	Pf growth 96h	Shiga inhibitor	NS1 function inh	CHX counter	SARS PLP yeast	Pf growth 48h
Cc1ccc(OCc2cc(C(=O)N3CC4C[C@@H]5CC3C[C@H](C4)C5)no2)cc1C	n	135	n	35	u	n
CCCCCC(=O)OC(CN1CCCCC1)CN1CCCC1=O (centres undefined)	10.4µM	n	u	n	n	n
CC(=O)Nc1ccc2cc3ccc(NC(C)=O)cc3nc2c1	u	n	n	21	n	u
CCOC(=O)c1sc(=S)n(-c2ccccc2)c1SC	13.1µM	n	n	n	n	11.7µM
Cc1cccc(-n2nc(CC#N)c(C#N)c2N)c1	n	n	x	n	n	n
O=C(c1ccccc1)c1cc(-c2ccccc2)on1	x	n	n	19	n	n
O=C(c1n[nH]c2ccccc12)N1CCN(S(=O)(=O)c2ccc3ccccc3c2)CC1	n	n	n	n	n	u
Cc1cc(C)c(C(=O)COC(=O)c2cccc(S(=O)(=O)NCc3ccccc3)c2)cc1C	n	n	n	23	n	n
CCOC(=O)c1cnc(SCC(=O)OCC(=O)NC2CCS(=O)(=O)C2)nc1N (centres undefined)	n	x	x	x	n	n
Cn1cc(CNC(=O)C2CCC(=O)N(Cc3ccccc3F)C2)cn1 (centres undefined)	u	n	n	n	n	n
CCC(CC)C(=O)Nc1cccc(/C(C)=N/NC(=O)c2c(Br)cnn2C)c1	u	n	n	n	n	n
CCN(CC)CCCN(Cc1cc2cc3c(cc2[nH]c1=O)OCO3)C(=O)Nc1ccccc1OC	10µM	n	n	n	n	u
O=C(NNC(=O)c1ccc(Br)s1)c1csc(N2CCOCC2)n1	n	x	x	x	n	n
COCC(=O)NNC(=O)c1ccc(OC)cc1	n	n	x	n	n	n
O=C(NCCSc1ccc(Cl)cc1)c1ccc(CN2CCOCC2)cc1	n	n	n	n	n	n
C=CCSc1nc2ccccc2n1C(=O)/C=C/c1ccc(OC)c(OC)c1	n	n	n	n	n	u
O=C(Nc1cc(Br)ccc1O)C1CC(c2ccccc2Cl)=NO1 (centres undefined)	u	n	n	n	n	n
Cn1cc(Cl)c(C(=O)OCC(=O)c2ccccc2)n1	13µM	36	n	27	n	n
CN(C)S(=O)(=O)c1cc(NC(=O)CSc2cccc[n+]2[O-])ccc1Cl	u	x	x	x	n	n
COc1ccc(Nc2nc3ccccc3s2)cc1	n	n	n	50	n	n
Cc1ccc(S(=O)(=O)N2CCC(C(=O)OCC(=O)N(Cc3ccccc3)C(C)(C)C)CC2)cc1C	n	x	x	x	n	u
Cc1ccc(CNC(=O)c2ccc(N3CCC4(CC3)CC(c3cccc(Br)c3)=NO4)c(NC(=O)c3ccc(Cl)c([N+](=O)[O-])c3)c2)cc1	x	x	x	x	n	x
Cc1snc2sc(C(=O)c3ccc(Br)cc3)c(N)c12	n	n	n	26.6	n	x
COc1ccc(CCNC(N)=S)cc1OC	10µM	n	n	n	n	n
COc1ccc(N(CC(=O)NC2CCCCC2)C(=O)CCC(=O)Nc2nc(C)cs2)cc1	u	n	n	n	n	u
SMILES	Pf growth 96h	Shiga inhibitor	NS1 function inh	CHX counter	SARS PLP yeast	Pf growth 48h
N#C/C(=N\Nc1ccc(Br)cc1)C(=N)N1CCOCC1	n	107.2	x	69.1	n	n
Oc1ccccc1C1=NN(c2ccccc2)C(c2ccc(F)cc2)C1 (centres undefined)	10µM	n	n	n	n	u
N#CCc1nn(-c2ccc(Cl)cc2)c(N)c1C#N	13.1µM	n	n	n	n	n
COc1ccc(S(=O)(=O)N(CC(=O)NCc2cccnc2)C2CCCCC2)cc1OC	n	n	n	n	n	n
O=C(c1ccc(S(=O)(=O)N2CCCCC2)cc1)N1CCN(CCN2C(=O)c3cccc4cccc(c34)C2=O)CC1	3.29µM	n	x	n	n	u
Cc1[nH]c2ccccc2c1/C=N/NC(N)=S	u	n	n	n	n	n
CCN(CC(=O)Nc1c(F)cccc1F)C(=O)Cc1csc(-c2ccccc2)n1	n	x	x	x	n	n
COc1ccc(CC(=O)N2CCc3cc(OC)c(OC)cc3C2C)c(OC)c1 (centres undefined)	u	n	n	n	n	u
COC(=O)[C@H](C(C)C)N(Cc1ccccc1)S(=O)(=O)CCN1CCCC1	x	x	x	x	n	x
COc1ccc2c(c1O)C(=O)c1ccccc1C2=O	n	n	n	n	n	n
COCCn1cnc2c1c(=O)n(CC#N)c(=O)n2Cc1ccccc1	u	n	n	n	n	n
O=C(Nc1ccc2c(c1)OCCO2)c1ccc(NC(=O)C2CCCO2)cc1 (centres undefined)	n	n	n	23	n	n
COC(=O)c1cccnc1-n1c(=O)c2cccnc2n(Cc2cccc(C(F)(F)F)c2)c1=O	u	n	x	n	n	n
O=c1c(Cl)c(Cl)cnn1Cc1nnc(-c2ccc(Cl)cc2)o1	n	n	x	50	n	n
COc1cc(/C=N/NC(=O)Cc2ccc(Br)cc2)cc(OC)c1O	12µM	n	n	n	n	n
